Our source for the outcome and AC50 values is PubChem BioAssay (EPA / NIEHS).

In general, AC50 refers to the concentration at which the activity in the assay is half-maximal.

A structure can be active in one record and inactive in another. Active and inactive are the calls of the source. The calls were made as follows: active = hit-call score of the fitted dose curve at least 0.9, where 1 is the maximum; inactive = score below 0.9.

The nature of assay [1]: ATG_CRE_CIS: Attagene CIS-FACTORIAL HepG2 Assay for human cAMP Responsive Element (CRE) binding protein 3 (AID 2282926). Conditions: HepG2 CRE cis-reporter, Attagene multiplexed mRNA; actives raise or lower the signal. The method in brief: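 Assay format: transient reporter transfection of HepG2, 24 h treatment, total RNA isolation with DNase I step. Reporter abundance read by fluorescence after PCR and capillary separation; DMSO-normalised gain or loss fitting.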

Assay [2] concerns the target CCAAT/enhancer-binding protein beta (Homo sapiens) (UniProt P17676). Description: ATG_C_EBP_CIS: Attagene CIS-FACTORIAL HepG2 Assay for human CCAAT/Enhancer Binding Protein (C/EBP) beta (AID 2282927). Conditions: HepG2 Attagene cis-factorial transcription factor reporter; actives raise or lower the signal. An outline of the steps:
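HepG2 transiently transfected with multiplexed reporter units under cis-regulatory promoters reporting endogenous C/EBPb activity. After 24 h exposure, reporter mRNA assayed by RT-PCR, fluorescent labelling, HpaI digestion and capillary electrophoresis; bidirectional fitting versus DMSO.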

The nature of assay [3]: ATG_CMV_CIS: Attagene CIS-FACTORIAL HepG2 Assay for human CMV (Internal Marker) (AID 2282928).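 Also: endpoint acts as a background internal control marker rather than a target.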 As to conditions: HepG2 CMV promoter reporter, transcription factor profiling; actives raise or lower the signal. An outline of the steps: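 24 h chemical treatment, HepG2 with transient multi-reporter transfection; RNA → oligo(dT) RT → PCR → 6-FAM extension → HpaI digest → CE fluorescence. Bidirectional fit, DMSO negative control.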

A short description of assay [4]: ATG_DR4_LXR_CIS: Attagene CIS-FACTORIAL HepG2 Assay for human Liver X Receptor (LXR), DR4 submotif (AID 2282929). As to conditions: HepG2 Attagene DR4 cis-reporter, mRNA transcription; actives raise or lower the signal. The method in brief:
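DR4 cis-reporter in HepG2, 24 h exposure. Detection: RT-PCR, 6-FAM labelling, CE fragment analysis. Endpoint fitted bidirectionally, DMSO = baseline.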

Assay [5] concerns the target Aryl hydrocarbon receptor (Homo sapiens) (UniProt P35869). Description: ATG_Ahr_CIS: Attagene CIS-FACTORIAL HepG2 Assay for human Aryl Hydrocarbon Receptor (Ahr) (AID 2282930). Conditions: HepG2 AhR cis-factorial reporter transcription; actives raise or lower the signal. The method in brief:
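HepG2 cells transiently transfected with cis-element-driven multiplexed reporter units; endogenous AhR activity read as reporter mRNA 24 h after dosing, via RT-PCR, 6-FAM labelling, HpaI digestion and capillary electrophoresis. Bidirectional fit relative to DMSO.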

The nature of assay [6]: ATG_AP_1_CIS: Attagene CIS-FACTORIAL HepG2 Assay for human Activator Protein 1 (AP-1) (AID 2282931). As to conditions: HepG2 Attagene cis-factorial AP-1 reporter mRNA; actives raise or lower the signal. The method in brief:
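Cis-regulated reporter units transiently expressed in HepG2 report endogenous transcription-factor activity. Signal: reporter mRNA at 24 h, via RT-PCR and fluorescent capillary electrophoresis. Endpoint derived by bidirectional fitting, DMSO as negative control.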

Assay [7] is described as follows: ATG_AP_2_CIS: Attagene CIS-FACTORIAL HepG2 Assay for human Activator Protein 2 (AP-2) (AID 2282932). Conditions: HepG2 AP-2 cis-reporter, Attagene transcription factor profiling; actives raise or lower the signal. The method in brief:
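Liver-derived HepG2 line, cis-reporter system measuring endogenous factors; 24 h dosing; reporter mRNA detected by fluorescent RT-PCR and capillary electrophoresis.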

Assay [8] is described as follows: ATG_BRE_CIS: Attagene CIS-FACTORIAL HepG2 Assay for human Bone Morphogenetic Protein (BMP) Response Element (BRE) (AID 2282933). Conditions: HepG2 BMP response element reporter, Attagene transcription factor profiling; actives raise or lower the signal. An outline of the steps: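 Transient MRTU transfection of human HepG2 liver cells; 24 h compound treatment; total RNA isolated, reverse-transcribed, PCR-amplified, 6-FAM labelled, HpaI-cut, capillary electrophoresis. DMSO = negative control/baseline, bidirectional fit.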

The target in assay [9] is Retinoic acid receptor alpha (Homo sapiens) (UniProt P10276). Kind of assay: ATG_DR5_RAR_CIS: Attagene CIS-FACTORIAL HepG2 Assay for human Retinoic Acid Receptor Alpha (RARE), DR5 submotif (AID 2282934).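 As to AC50: reporter responds to endogenous RAR alpha beta and gamma in HepG2 not RARA alone.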 Conditions: HepG2 Attagene cis-factorial RARE DR5 reporter, mRNA; actives raise or lower the signal. The method in brief:
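HepG2 cells transiently transfected with multiplexed reporter units; DR5 cis-element drives reporter through endogenous transcription factors. After 24 h dosing, reporter mRNA quantified by RT-PCR, fluorescent labeling, HpaI digestion and capillary electrophoresis; bidirectional fitting versus DMSO.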

Assay [10] concerns the target Transcription factor E2F1 (Homo sapiens) (UniProt Q01094). Kind of assay: ATG_E2F_CIS: Attagene CIS-FACTORIAL HepG2 Assay for human E2F Transcription Factor 1 (AID 2282935). Conditions: HepG2 Attagene cis-reporter, E2F reporter RNA transcripts; actives raise or lower the signal. An outline of the steps: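 Liver-derived HepG2 cells expressing transfected promoter-driven reporter units received test chemical for 24 hours. Signal gains or losses were fitted bidirectionally against DMSO.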

The nature of assay [11]: ATG_E_Box_CIS: Attagene CIS-FACTORIAL HepG2 Assay for human Enhancer Box (E-box) (AID 2282936). As to conditions: HepG2 E-box cis-reporter transcription, actives raise or lower the signal. The method in brief:
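In this cell-based setup, HepG2 cells bearing transfected promoter-driven reporter units were exposed to chemicals for 24 h; reporter transcripts were amplified, 6-FAM-labelled, cut with HpaI and sized by capillary electrophoresis.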

Assay [12] is described as follows: ATG_M_61_CIS: Attagene CIS-FACTORIAL HepG2 Assay for M61 Transcription Factor (Internal Marker) (AID 2282937). As to conditions: HepG2 Attagene CIS-FACTORIAL M61 internal marker reporter; actives raise or lower the signal. An outline of the steps: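 Background-control endpoint: HepG2 cells with cis-regulated reporter constructs, 24 h exposure, reporter mRNA detected via fluorescent primer extension and capillary electrophoresis; values from bidirectional fitting with DMSO baseline.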

The nature of assay [13]: ATG_EGR_CIS: Attagene CIS-FACTORIAL HepG2 Assay for human Early Growth Response 1 (EGR1) (AID 2282938). Conditions: HepG2 Attagene CIS-FACTORIAL EGR reporter mRNA; actives raise or lower the signal. The method in brief:
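Endpoint derived by bidirectional fitting versus DMSO vehicle. Method: cis-promoter reporter units transfected into HepG2, 24 h dosing, RNA isolation, RT-PCR with 6-FAM primer extension and HpaI digestion, then capillary electrophoresis fluorescence detection.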

The nature of assay [14]: APR_HepG2_MicrotubuleCSK_72hr: Apredica 72-hour HepG2 Assay for Microtubule CSK Stabilty (AID 2282919). Conditions: HepG2 microtubule cytoskeleton, high-content imaging, actives raise or lower the signal. The method in brief: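 HepG2, 72 hr cmpd exposure, 0.39–200 uM (10 pts, duplicate), 0.5% DMSO. 3.7% formaldehyde fix, 0.5% Triton perm, anti-alpha-tubulin/Cy5 plus Hoechst. HCS fluorescence intensity; bidirectional fit vs DMSO baseline; taxol as positive control.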

Assay [15] is described as follows: APR_HepG2_P-H2AX_24hr: Apredica 24-hour HepG2 Assay for H2AX Phosphorylation (AID 2282920). Conditions: high-content imaging, actives raise or lower the signal. An outline of the steps:
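HepG2, 24 hr, cpd 0.39–200 uM (10 conc, duplicate), DMSO 0.5% v/v final. Fix 3.7% formaldehyde, Triton X-100 permeabilize, anti-phospho-H2A.x 1:200 + Hoechst 2 ug/mL. Imaged, bidirectional fit vs DMSO.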

A short description of assay [16]: APR_HepG2_StressKinase_72hr: Apredica 72-hour HepG2 Assay for Stress Kinase (AID 2282921). Conditions: HepG2 stress kinase (phospho-c-Jun) imaging, actives raise or lower the signal. An outline of the steps: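 After a 72 h compound treatment spanning 0.39 to 200 uM, formaldehyde-fixed cells are labelled for phosphorylated c-Jun and nuclei, imaged by automated fluorescence microscopy, and activity is fitted in both directions relative to DMSO controls.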

Assay [17] is described as follows: APR_HepG2_StressKinase_24hr: Apredica 24-hour HepG2 Assay for Stress Kinase (AID 2282922). Conditions: HepG2 stress kinase (phospho-c-Jun) imaging, actives raise or lower the signal. An outline of the steps: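 Read-out: phospho-c-Jun immunofluorescence (Cy3 secondary) quantified by high-content imaging at 20x, nuclei defined by Hoechst 33342. Human HepG2 liver cells dosed 24 hr, 0.39–200 uM, DMSO 0.5% v/v; gain or loss of signal fitted relative to DMSO.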

Assay [18] in a line: APR_HepG2_MitoMass_72hr: Apredica 72-hour HepG2 Assay for Mitochondrial Mass (AID 2282924).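 Also: MitoTracker Red CMXRos stain intensity per cell imaged as mitochondrial mass.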 As to conditions: high-content imaging, actives raise or lower the signal. An outline of the steps: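 Read-out: MitoTracker Red fluorescence intensity from automated imaging (20x, six fields per well) in human HepG2 liver cells. Dosing ran 72 hr, 0.39–200 uM, 0.5% DMSO; bidirectional curve fitting versus DMSO baseline.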

Assay [19] is described as follows: APR_HepG2_NuclearSize_72hr: Apredica 72-hour HepG2 Assay for Nuclear Size (AID 2282925). As to conditions: high-content imaging, actives raise or lower the signal. An outline of the steps:
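Read-out: nuclear diameter from Hoechst 33342 images (ArrayScan, 20x, six fields/well), via cell-cycle image analysis. HepG2 were dosed 0.39–200 uM for 72 hr in 0.5% DMSO. Bidirectional fit relative to DMSO.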

Sequence of Retinoic acid receptor alpha (Homo sapiens) (P10276 whole entry, looked up): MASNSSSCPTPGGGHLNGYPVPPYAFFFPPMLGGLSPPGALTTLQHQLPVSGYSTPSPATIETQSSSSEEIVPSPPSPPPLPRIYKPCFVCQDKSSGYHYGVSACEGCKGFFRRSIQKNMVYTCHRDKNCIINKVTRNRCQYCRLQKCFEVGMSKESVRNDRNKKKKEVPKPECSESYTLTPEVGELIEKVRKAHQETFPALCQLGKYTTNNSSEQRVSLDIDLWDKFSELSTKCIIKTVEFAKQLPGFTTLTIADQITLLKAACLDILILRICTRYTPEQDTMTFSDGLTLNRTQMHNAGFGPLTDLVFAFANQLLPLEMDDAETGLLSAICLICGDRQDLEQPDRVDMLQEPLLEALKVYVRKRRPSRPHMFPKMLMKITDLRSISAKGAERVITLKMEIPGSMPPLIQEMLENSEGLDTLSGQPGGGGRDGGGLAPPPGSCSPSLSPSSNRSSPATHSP
Sequence of CCAAT/enhancer-binding protein beta (Homo sapiens) (P17676 whole entry, looked up): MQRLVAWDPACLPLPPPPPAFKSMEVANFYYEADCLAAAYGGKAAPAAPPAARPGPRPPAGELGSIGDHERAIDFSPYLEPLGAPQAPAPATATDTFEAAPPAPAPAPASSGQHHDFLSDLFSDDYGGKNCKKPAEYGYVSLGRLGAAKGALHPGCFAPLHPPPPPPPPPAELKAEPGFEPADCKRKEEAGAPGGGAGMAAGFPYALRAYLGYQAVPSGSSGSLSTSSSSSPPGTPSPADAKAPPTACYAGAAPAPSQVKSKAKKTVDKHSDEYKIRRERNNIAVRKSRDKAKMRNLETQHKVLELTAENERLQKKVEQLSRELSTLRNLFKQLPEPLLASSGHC
Sequence of Transcription factor E2F1 (Homo sapiens) (Q01094 whole entry, looked up): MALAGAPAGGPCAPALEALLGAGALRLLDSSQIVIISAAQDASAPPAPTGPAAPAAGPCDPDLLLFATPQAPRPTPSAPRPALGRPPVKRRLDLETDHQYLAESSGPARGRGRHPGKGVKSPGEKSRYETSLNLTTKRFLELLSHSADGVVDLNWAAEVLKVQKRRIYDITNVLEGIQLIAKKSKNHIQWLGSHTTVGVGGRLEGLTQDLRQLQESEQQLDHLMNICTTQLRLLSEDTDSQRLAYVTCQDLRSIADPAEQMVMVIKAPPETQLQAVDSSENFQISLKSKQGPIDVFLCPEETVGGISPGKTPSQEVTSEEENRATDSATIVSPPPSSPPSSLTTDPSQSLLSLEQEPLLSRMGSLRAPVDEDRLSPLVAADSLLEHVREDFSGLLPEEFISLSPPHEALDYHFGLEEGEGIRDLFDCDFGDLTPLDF
Sequence of Aryl hydrocarbon receptor (Homo sapiens) (P35869 whole entry, looked up): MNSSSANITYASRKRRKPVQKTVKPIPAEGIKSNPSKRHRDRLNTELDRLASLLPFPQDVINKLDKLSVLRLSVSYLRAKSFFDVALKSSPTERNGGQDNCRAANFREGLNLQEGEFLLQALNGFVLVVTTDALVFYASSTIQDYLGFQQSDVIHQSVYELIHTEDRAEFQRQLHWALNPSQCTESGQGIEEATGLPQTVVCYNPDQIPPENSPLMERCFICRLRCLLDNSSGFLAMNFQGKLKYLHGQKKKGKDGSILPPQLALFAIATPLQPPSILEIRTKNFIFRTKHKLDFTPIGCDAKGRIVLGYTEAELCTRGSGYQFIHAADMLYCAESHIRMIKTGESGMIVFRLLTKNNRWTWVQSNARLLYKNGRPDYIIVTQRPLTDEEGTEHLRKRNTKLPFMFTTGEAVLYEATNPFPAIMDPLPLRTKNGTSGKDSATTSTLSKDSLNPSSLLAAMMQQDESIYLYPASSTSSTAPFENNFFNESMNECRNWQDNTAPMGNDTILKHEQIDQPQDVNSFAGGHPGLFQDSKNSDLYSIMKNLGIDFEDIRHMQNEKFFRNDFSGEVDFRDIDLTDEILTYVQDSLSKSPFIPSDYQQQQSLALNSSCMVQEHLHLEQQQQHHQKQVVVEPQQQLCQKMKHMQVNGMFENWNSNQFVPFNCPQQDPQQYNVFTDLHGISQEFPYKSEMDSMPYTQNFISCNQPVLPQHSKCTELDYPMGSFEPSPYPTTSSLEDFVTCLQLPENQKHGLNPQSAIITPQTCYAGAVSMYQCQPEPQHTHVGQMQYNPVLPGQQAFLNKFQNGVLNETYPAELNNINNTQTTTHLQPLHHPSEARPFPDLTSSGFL

On to `O=S1OC[C@@H]2[C@H](CO1)[C@]1(Cl)C(Cl)=C(Cl)[C@@]2(Cl)C1(Cl)Cl` (stereo partly specified), for which the outcome in assay [1], in [2], in assay [5], in assay [7], in [8] and in assay [9] was inactive. Further, the call in assay [10], in assay [11], in [12] and in [13] was inactive. Also, the figures for the AC50 in [3], in assay [4] and in assay [6] were 100 µM (active), 27.1 µM (active) and 100 µM (active), respectively.

On to `Nc1ccc(N)cc1`, for which the AC50 was 11.7 µM (active) in assay [1]; 24.3 µM (active) in [3]; 44.6 µM (active) in assay [4]; 70.9 µM (active) in [6]; 37.5 µM (active) in [9]. In addition, the compound was called inactive in assay [1], in assay [2], in assay [3], in [4], in assay [6] and in [7]. Moreover, the compound was classed as inactive in [8], in [9], in [10], in assay [11], in assay [12] and in assay [13].

Consider `CN(C)C(=S)S`, for which the AC50 is 1.78 µM (active) in assay [14]; 12 µM (active) in [15]; 1.16 µM (active) in assay [16]; 0.0391 µM (active) in assay [18]; 26.2 µM (active) in assay [3]; 25.5 µM (active) in assay [4]. For the same compound, the AC50 in [6] is 25.9 µM (active). For the same compound, the result in assay [17], in [19], in assay [1], in [2], in assay [5] and in assay [7] was inactive. For the same compound, the compound was called inactive in assay [8], in [10], in [11], in assay [12] and in assay [13].

In the case of `CC(C)O.CC(C)O.OCCN(CCO)CCO.OCCN(CCO)CCO.[Ti]`, the compound was called inactive in [14], in assay [15], in [16], in [17], in [18] and in assay [19]. Further, the compound was called inactive in assay [1], in [2], in assay [3], in [4], in assay [6] and in assay [7]. The result in assay [9], in assay [10], in [11], in [12] and in assay [13] was inactive. The AC50 in assay [8] is 6.97 µM (active).
